# Where “and” joins values, the source holds several entries; their conditions need not be identical. Equal values may be shown once. Results filed as inconclusive are left out. Calls of active or inactive are those of the source. Rule for the calls: active = hit-call score of the fitted dose curve at least 0.9, where 1 is the maximum; inconclusive = response in the unintended direction; inactive = score below 0.9.
# Columns and labels:
# [1] = TOX21_p53_BLA_p2_viability: Viability Assessment in the Tox21 HCT-116 p53 Agonism Beta-lactamase Assay, Phase 2 (AID 2283591);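 note: compound exposure lasted 16 h at 37 °C; actives lower the ATP signal meaning cytotoxicity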
# How it was run: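 HCT116 p53-bla cells, 4000/well, dosed after 5 h plating (217-fold dilution of DMSO stocks) and incubated 16 h at 37C. Viability taken as cellular ATP by CellTiter-Glo luminescence after 30 min RT; signal loss marks cytotoxicity.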
# [2] = target: Cellular tumor antigen p53 (Homo sapiens) (UniProt P04637); experiment: TOX21_p53_BLA_p2_ratio: Tox21 HCT-116 p53 Agonism Beta-lactamase Assay, Ratio, Phase 2 (AID 2283592)
# How it was run: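 DMSO-normalized, positive-direction endpoint derived from the 460 nm/530 nm FRET ratio in HCT116 p53 beta-lactamase reporter cells exposed 16 h at 37C and loaded with CCF4-AM for 2 h.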
# [3] = TOX21_p53_BLA_p3_viability: Viability Assessment in the Tox21 HCT-116 p53 Agonism Beta-lactamase Assay, Phase 3 (AID 2283593);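 note: cells exposed to compound for 16 h before reading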
# How it was run: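 HCT116 cells, 4000/well, dosed 5 h after plating by pin transfer (217-fold dilution from DMSO stock) and incubated 16 h at 37C, 5% CO2. Viability read as ATP luminescence with CellTiter-Glo after 30 min at room temperature.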
# [4] = target: Cellular tumor antigen p53 (Homo sapiens) (UniProt P04637); experiment: TOX21_p53_BLA_p3_ratio: Tox21 HCT-116 p53 Agonism Beta-lactamase Assay, Ratio, Phase 3 (AID 2283596)
# How it was run: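 Cells were seeded at 4000/well, rested 5 h at 37C, then dosed with DMSO compound solutions (217-fold dilution) for 16 h. CCF4-AM substrate was loaded for 2 h at room temperature, and the 460/530 nm emission ratio was fitted for gain of signal versus DMSO.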
# [5] = TOX21_p53_BLA_p4_viability: Viability Assessment in the Tox21 HCT-116 p53 Agonism Beta-lactamase Assay, Phase 4 (AID 2283597);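 note: hits lower the luminescence signal meaning cytotoxicity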
# How it was run: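 In this multiplexed secondary endpoint, HCT116 cells (4000 per well, compound at 5 h, 16 h treatment) received CellTiter-Glo after the beta-lactamase read. Luminescence after 30 min RT reflects ATP, and falling signal marks cytotoxicity.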
# [6] = target: Cellular tumor antigen p53 (Homo sapiens) (UniProt P04637); experiment: TOX21_p53_BLA_p5_ratio: Tox21 HCT-116 p53 Agonism Beta-lactamase Assay, Ratio, Phase 5 (AID 2283599)
# How it was run: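 HCT-116 p53-bla cells (4000/well) plated 5 h, dosed with compound (217-fold DMSO dilution) for 16 h at 37 C; CCF4-AM substrate 2 h at room temperature. Activity is the 460/530 nm emission ratio (405 nm excitation), fitted in gain-of-signal direction versus DMSO.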
# [7] = TOX21_p53_BLA_p5_viability: Viability Assessment in the Tox21 HCT-116 p53 Agonism Beta-lactamase Assay, Phase 5 (AID 2283600)
# How it was run: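 Here cell health was gauged by ATP levels in wells holding 4000 cells, each treated 16 h with DMSO-delivered compounds at 217-fold dilution; reduced luminescence marked toxicity.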
# [8] = target: Cellular tumor antigen p53 (Homo sapiens) (UniProt P04637); experiment: TOX21_p53_BLA_p4_ratio: Tox21 HCT-116 p53 Agonism Beta-lactamase Assay, Ratio, Phase 4 (AID 2283601)
# How it was run: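 HCT-116 p53 beta-lactamase reporter cells (4000/well) preincubated 5 h, then compound (217-fold dilution of DMSO stock) for 16 h at 37C. CCF4-AM substrate added 2 h at room temperature; 460/530 nm emission ratio fitted upward versus DMSO.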
# Cellular tumor antigen p53 (Homo sapiens), sequence (P04637 whole entry, looked up): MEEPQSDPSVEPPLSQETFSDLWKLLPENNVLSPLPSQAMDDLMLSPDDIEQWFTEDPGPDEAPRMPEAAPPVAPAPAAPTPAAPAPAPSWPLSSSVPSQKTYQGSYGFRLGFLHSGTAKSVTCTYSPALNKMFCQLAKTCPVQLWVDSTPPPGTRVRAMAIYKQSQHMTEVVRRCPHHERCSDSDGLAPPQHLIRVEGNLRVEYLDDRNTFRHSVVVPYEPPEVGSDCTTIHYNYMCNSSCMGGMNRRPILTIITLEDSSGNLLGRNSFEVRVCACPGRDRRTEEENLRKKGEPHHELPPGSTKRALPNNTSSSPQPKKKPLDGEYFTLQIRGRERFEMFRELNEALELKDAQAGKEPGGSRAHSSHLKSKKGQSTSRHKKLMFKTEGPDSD
SMILES,outcome [1],outcome [2],outcome [3],outcome [4],outcome [5],outcome [6],outcome [7],outcome [8],AC50 [1],AC50 [2],AC50 [3],AC50 [4],AC50 [5],AC50 [6],AC50 [7],AC50 [8]
O=C(O)c1cc(=O)c2c3nc4ccccc4oc-3cc(=O)c2[nH]1,inactive,inactive,inactive,inactive,inactive,inactive,inactive,inactive,–,–,–,–,–,–,–,–
CCCCC(CC)CN=C(N)NC(N)=NCCCCCCN=C(N)NC(N)=NCC(CC)CCCC (stereo unspecified),–,–,–,–,–,–,–,–,32 µM (active),24.1 µM (active),36.8 µM (active),33.9 µM (active),29.4 µM (active),37.3 µM (active),31.6 µM (active),27.9 µM (active)
CCCCCCCC/C=C\CCCCCCCC(=O)NCc1ccc(O)c(OC)c1,inactive,inactive,–,inactive,inactive,inactive,inactive,inactive,–,–,41.5 µM (active),–,–,–,–,–
COc1cc(O)cc(O)c1,inactive,inactive,inactive,inactive,inactive,inactive,inactive,inactive,–,–,–,–,–,–,–,–
Cc1c(-c2ccccc2)oc2c(C(=O)OCCN3CCCCC3)cccc2c1=O,inactive,inactive,inactive,inactive,inactive,inactive,inactive,inactive,–,–,–,–,–,–,–,–
CN=C(N)NCCC[C@H](N)C(=O)O,inactive,inactive,inactive,inactive,inactive,inactive,inactive,inactive,–,–,–,–,–,–,–,–
C=COCC1CCC(CO)CC1 (stereo unspecified),inactive,inactive,inactive,inactive,inactive,inactive,inactive,inactive,–,–,–,–,–,–,–,–
C[C@]12O[C@H](C[C@]1(O)CO)n1c3ccccc3c3c4c(c5c6ccccc6n2c5c31)CNC4=O,–,–,–,–,–,–,inactive,–,1.06 µM (active),0.0434 µM (active),1.13 µM (active),0.0715 µM (active),2.24 µM (active),0.0787 µM (active),–,0.0528 µM (active)
COc1c(C)c2c(c(O)c1C/C=C(\C)CCC(=O)OCCN1CCOCC1)C(=O)OC2,inactive,–,inactive,–,–,–,inactive,–,–,0.139 µM (active),–,0.164 µM (active),0.805 µM (active),0.183 µM (active),–,0.194 µM (active)
CC(C)c1ccc2sc3ccccc3c(=O)c2c1,inactive,inactive,inactive,inactive,–,inactive,inactive,inactive,–,–,–,–,72.8 µM (active),–,–,–
CCCCCCCCS(=O)C(C)Cc1ccc2c(c1)OCO2 (stereo unspecified),–,–,inactive,–,–,–,–,–,78.9 µM (active),39.3 µM (active),–,90.9 µM (active),74.7 µM (active),86.8 µM (active),58.2 µM (active),88.7 µM (active)
Cc1cc(/C=C/c2ccc3cc(N(C)C)ccc3[n+]2C)c(C)n1-c1ccccc1,–,–,inactive,–,–,–,inactive,–,16.7 µM (active),13.4 µM (active),–,16.1 µM (active),16.6 µM (active),15.8 µM (active),–,20.1 µM (active)
CC[C@H](C)[C@H]1O[C@]2(CC[C@@H]1C)C[C@@H]1C[C@@H](C/C=C(\C)[C@@H](O[C@H]3C[C@H](OC)[C@@H](O[C@H]4C[C@H](OC)[C@@H](O)[C@H](C)O4)[C@H](C)O3)[C@@H](C)/C=C/C=C3\CO[C@@H]4[C@H](O)C(C)=C[C@@H](C(=O)O1)[C@]34O)O2,–,–,–,–,–,–,–,–,5.51 µM (active),17.6 µM (active),6.87 µM (active),14.5 µM (active),6.4 µM (active),8.8 µM (active),7.23 µM (active),9.63 µM (active)
c1ccc(-c2ccc(C(c3ccccc3)n3ccnc3)cc2)cc1 (stereo unspecified),inactive,–,inactive,–,–,–,inactive,–,–,35.9 µM (active),–,39.5 µM (active),38.2 µM (active),36.5 µM (active),–,34.1 µM (active)
Clc1ccc(C(Cn2ccnc2)OCc2c(Cl)cccc2Cl)c(Cl)c1 (stereo unspecified),inactive,–,inactive,–,inactive,inactive,inactive,–,–,17.7 µM (active),–,17.9 µM (active),–,–,–,16.7 µM (active)
CC(=O)NCc1c(I)c(NC(C)=O)c(I)c(C(=O)O)c1I,inactive,inactive,inactive,inactive,inactive,inactive,inactive,inactive,–,–,–,–,–,–,–,–
O=C(NOCC1CC1)c1ccc(F)c(F)c1Nc1ccc(I)cc1Cl,inactive,–,–,–,–,–,–,–,–,7.89 µM (active),23 µM (active),23.9 µM (active),23 µM (active),20.5 µM (active),19.7 µM (active),30.5 µM (active)
Cc1cccc(N(C)C(=S)Oc2ccc3c(c2)CCC3)c1,inactive,inactive,inactive,inactive,inactive,inactive,inactive,inactive,–,–,–,–,–,–,–,–
OCCN1CCN(CCCN2c3ccccc3Sc3ccc(C(F)(F)F)cc32)CC1,inactive,inactive,inactive,inactive,–,inactive,inactive,–,–,–,–,–,33.5 µM (active),–,–,40.9 µM (active)

SMILES,outcome [1],outcome [2],outcome [3],outcome [4],outcome [5],outcome [6],outcome [7],outcome [8],AC50 [1],AC50 [2],AC50 [3],AC50 [4],AC50 [5],AC50 [6],AC50 [7],AC50 [8]
CCCCCCCCC(CCCCCC)C(=O)O (stereo unspecified),inactive,inactive,–,inactive,inactive,inactive,inactive,inactive,–,–,65.9 µM (active),–,–,–,–,–
Oc1ccc(Cl)cc1Sc1cc(Cl)ccc1O,–,–,–,–,–,–,–,–,31.3 µM (active) and 23 µM (active),31.8 µM (active) and 8.26 µM (active),46 µM (active) and 23 µM (active),46 µM (active) and 21.2 µM (active),53.9 µM (active) and 15.2 µM (active),72.3 µM (active) and 32.1 µM (active),70.2 µM (active) and 23 µM (active),65 µM (active) and 28.6 µM (active)
CC(C)OC(=O)CCCCC(=O)OC(C)C,inactive,–,inactive,inactive,inactive,–,inactive,–,–,60.5 µM (active),–,–,–,71.9 µM (active),–,69 µM (active)
CCCCCCCC/C=C\CCCCCCCC(=O)N(CCO)CCO,inactive,inactive,inactive,inactive,inactive,inactive,inactive,inactive,–,–,–,–,–,–,–,–
C=CC(=O)OCC1CC2CC1C1CCC(COC(=O)C=C)C21 (stereo unspecified),–,–,inactive,inactive,–,–,inactive,–,65.8 µM (active),55.2 µM (active),–,–,64.1 µM (active),74.8 µM (active),–,53 µM (active)
CCCCCCCCCCOCC(O)CN (stereo unspecified),–,inactive,inactive,inactive,–,inactive,inactive,–,36.8 µM (active),–,–,–,36.8 µM (active),–,–,42.9 µM (active)
Oc1ccc(Sc2ccc(O)cc2)cc1,inactive,–,inactive,–,inactive,–,inactive,inactive,–,69.4 µM (active),–,69.8 µM (active),–,70.4 µM (active),–,–
COc1ccc(CN2CCN(C(c3ccc(F)cc3)c3ccc(F)cc3)CC2)c(OC)c1OC,–,inactive,–,inactive,–,inactive,inactive,inactive,23 µM (active),–,23 µM (active),–,23 µM (active),–,–,–
O=C(O)Cc1cn(-c2ccccc2)nc1-c1ccc(Cl)cc1,inactive,inactive,inactive,inactive,inactive,inactive,inactive,inactive,–,–,–,–,–,–,–,–
CC1(S(=O)(=O)O)CC(=O)c2ccccc2C1=O (stereo unspecified),inactive,–,inactive,–,inactive,–,inactive,inactive,–,34.5 µM (active),–,43.4 µM (active),–,36.7 µM (active),–,–
CCOC(=O)Nc1ccc(NCc2ccc(F)cc2)nc1N,inactive,inactive,inactive,inactive,inactive,inactive,inactive,inactive,–,–,–,–,–,–,–,–
O=C(O)c1cc(N=Nc2ccc([N+](=O)[O-])cc2)ccc1O,–,inactive,–,inactive,–,inactive,inactive,inactive,84.1 µM (active),–,45.4 µM (active),–,29.6 µM (active),–,–,–
CC(C)(C)CC(C)(C)c1ccccc1O,–,–,–,–,–,–,–,–,74.6 µM (active),75.3 µM (active),68.9 µM (active),77.8 µM (active),65.9 µM (active),81.5 µM (active),68 µM (active),81.7 µM (active)
C(=C\c1ccccc1)/CN1CCN(C(c2ccccc2)c2ccccc2)CC1,inactive,inactive,inactive,inactive,inactive,inactive,inactive,inactive,–,–,–,–,–,–,–,–
CC[C@@H](C(=O)[C@@H](C)[C@@H](O)[C@H](C)CCc1ccc(C)c(O)c1C(=O)O)[C@H]1O[C@](CC)([C@H]2CC[C@](O)(CC)[C@H](C)O2)C[C@@H]1C,–,–,–,–,–,–,–,–,23 µM (active),17.2 µM (active),23 µM (active),30.3 µM (active),31.1 µM (active),36.2 µM (active),31.4 µM (active),14.6 µM (active)
CCOC(=O)Oc1c(OC)cc(C(=O)O[C@@H]2C[C@@H]3CN4CCc5c([nH]c6cc(OC)ccc56)[C@H]4C[C@@H]3[C@H](C(=O)OC)[C@H]2OC)cc1OC,inactive,inactive,inactive,inactive,inactive,inactive,inactive,inactive,–,–,–,–,–,–,–,–
Cc1c(Cl)cccc1Nc1ccccc1C(=O)O,–,–,–,–,–,–,inactive,–,5.79 µM (active),19.4 µM (active),23 µM (active),21.1 µM (active),10.2 µM (active),21.6 µM (active),–,17.7 µM (active)
CCN1/C(=C/C=C/c2sc3ccccc3[n+]2CC)Sc2ccccc21,inactive,–,–,–,–,–,inactive,–,–,9.06 µM (active),4.58 µM (active),23.5 µM (active),20 µM (active),11.5 µM (active),–,12.9 µM (active)

# Source: PubChem BioAssay (EPA / NIEHS)
